Laboratory results: PubChem BioAssay (NCATS)
Results filed as inconclusive are left out. Unmarked numbers belong to inactive results. Calls follow the shape of the dose curve; as a rule, active = well fitted cell-killing curve with a large enough effect; inconclusive = small, poorly fitted or top-dose-only effect, or effect the other way; inactive = flat fitted curve, though single readings scatter.

test system: C33A; test: Primary qHTS to identify gynecologic anti-cancer compounds using libraries of approved drugs and bioactive compounds (AID 1345084); details: Gynecologic cancer cell panel viability, ATPlite luminescence, 48 h; series mostly up to 57.5 µM; activity change, negative = cytotoxicity: at the top concentration; also: nearly all actives have a fitted effect of over 55% in size
Summary of the method: (§1)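 Cytotoxicity screen measuring ATP content by luciferase luminescence. Each compound is applied at five concentrations for 48 h at 37 C with 5% CO2.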
% is scaled to controls: 0 for no effect and ±100 for the full control effect.

Row | SMILES | activity change, negative = cytotoxicity
1 | CCN(Cc1cccnc1)C(=O)CN(c1ccc(OC)nc1)S(=O)(=O)c1ccccc1C | 5.11%
2 | COc1ccc(CN2C(=O)C(=O)c3cc(S(=O)(=O)N4CCC[C@H]4COc4cccnc4)ccc32)cc1 | 12.3%
3 | CC1=CC(=O)[C@]2(O[C@@H]3O[C@@H](C)[C@H](O)[C@@H](O)[C@H]3OC(=O)/C=C/c3ccccc3)C=CO[C@@H](O[C@@H]3O[C@H](CO)[C@@H](O)[C@H](O)[C@H]3O)[C@H]12 | -3.53% [at 25.3 µM]
4 | O=C(O)c1ccccc1NC(=O)N1CCC(c2ccccc2C(F)(F)F)CC1 | 11.5%
5 | Nc1nc2c(ncn2[C@@H]2O[C@H](CO)[C@@H](O)[C@H]2O)c(=O)[nH]1 | 5.34%
6 | C/C1=C\C[C@]2(C)C(=O)C(O)=C([C@H](C)CO)[C@H]2C/C=C(\C)[C@@H](O)CC/C(C)=C/CC1 | 1.77% [at 38.5 µM]
7 | C[C@]12C[C@@H](O)[C@@H]3C[C@@]1(O[C@@H]1O[C@H](CO)[C@@H](O)[C@H](O)[C@H]1O)[C@]3(COC(=O)c1ccccc1)C(=O)O2 | -1.36% [at 25.3 µM]

test system: CAOV3; test: as above; details: Gynecologic cancer cell panel viability, ATPlite luminescence, 48 h; series mostly up to 57.5 µM; activity change, negative = cytotoxicity: at the top concentration
Summary of the method: as §1

Row | SMILES | activity change, negative = cytotoxicity
8 | CN(C)CC1CCOC1(c1ccccc1)c1ccccc1 (stereo unspecified) | 9.11% [at 25.3 µM]
9 | CC1(C)CC[C@]2(C(=O)OC3OC(CO)C(O)C(O)C3O)CC[C@]3(C)C(=CCC4[C@@]5(C)CC[C@H](OC6OC(C(=O)O)C(O)C(OC7OC(CO)C(O)C(O)C7O)C6O)C(C)(C)C5CC[C@]43C)C2C1 (stereo partly specified) | -9.9% [at 11.6 µM]
10 | COC(=O)C1=CO[C@@H](O[C@@H]2O[C@H](CO)[C@@H](O)[C@H](O)[C@H]2O)[C@@H]2C(COC(C)=O)=C[C@H](O)[C@H]12 | -29.8% [at 25.3 µM]
11 | CC12CCC(OC3OC(CO)C(O)C(OC4OC(CO)C(O)C(O)C4O)C3O)CC1=CCC1C2CCC2(C)/C(=C3/COC(=O)C3)CCC12O (stereo unspecified) | 15.1% [at 25.3 µM]
12 | C/C1=C\[C@H]2OC(=O)[C@@H](C)[C@@H]2CC/C(C(=O)O)=C/CC1 | -8.09%
13 | CC12CCC(OC3OC(CO)C(O)C(OC4OC(CO)C(O)C(O)C4O)C3O)CC1CCC1C2CCC2(C)/C(=C3/COC(=O)C3)CCC12O (stereo unspecified) | 8.5% [at 25.3 µM]
14 | CC1(C)CCC[C@@]2(C)C1[C@H](OC(=O)/C=C/C=C/C(=O)O)C=C1COC(=O)[C@@]12O (stereo partly specified) | -3.16% [at 38.5 µM]
15 | C[C@@H]1O[C@@H](O[C@H]2[C@H](OC(=O)[C@]34CCC(C)(C)C[C@H]3C3=CCC5[C@@]6(C)C[C@H](O)[C@H](O[C@@H]7O[C@H](CO)[C@@H](O)[C@H](O)[C@H]7O)[C@@](C)(CO)C6[C@H](O)C[C@@]5(C)[C@]3(C)CC4)OC[C@H](O)[C@@H]2O)[C@H](O)[C@H](O)[C@H]1O[C@@H]1OC[C@@H](O)[C@H](O[C@@H]2OC[C@](O)(CO)[C@H]2O)[C@H]1O (stereo partly specified) | 10.8% [at 6.55 µM]
16 | CC(=O)OC1C(O)CC2(C)C(CCC(C)C23Cc2c(O)cc(CO)c(C=O)c2O3)C1(C)C (stereo unspecified) | 0.274% [at 25.3 µM]
17 | C/C(=C\CCC(C)CCO)C(=O)OC1(C)CCC2C(C(=O)O)=COC(OC3OC(CO)C(O)C(O)C3O)C21 (stereo unspecified) | 25.4% [at 25.3 µM]
18 | CC1(C)CCCC2(C)C(C(=O)O)=CCC12 (stereo unspecified) | -16.4%
19 | CCC(C)/C=C(C)/C=C/c1cc2c(cn1)C(=O)C(C)(OC(C)=O)C(O)=C2Cl (stereo unspecified) | 4.41% [at 38.5 µM]
20 | CC(O)/C=C/C1(O)C(C)C(O[C@@H]2O[C@H](CO)[C@@H](O)[C@H](O)[C@H]2O)C(O)CC1(C)C (stereo partly specified) | -6.08% [at 25.3 µM]
21 | C[C@@H]1O[C@@H](O[C@H]2[C@H](OC(=O)[C@]34CCC(C)(C)C[C@H]3C3=CCC5[C@@]6(C)CC[C@H](O[C@@H]7O[C@H](C(=O)O)[C@@H](O)[C@H](O)[C@H]7O[C@@H]7O[C@H](CO)[C@H](O)[C@H](O)[C@H]7O)[C@@](C)(C=O)C6CC[C@@]5(C)[C@]3(C)C[C@H]4O)O[C@H](C)[C@H](O[C@@H]3O[C@H](C)[C@H](O)[C@H](O)[C@H]3O)[C@@H]2O)[C@H](O)[C@H](O)[C@H]1O[C@@H]1OC[C@@H](O)[C@H](O[C@@H]2O[C@H](CO)[C@@H](O)[C@H](O)[C@H]2O)[C@H]1O (stereo partly specified) | 2.56% [at 6.55 µM]
22 | COC(=O)C12CCC(C)C(C)C1C1=CCC3C4(C)CCC(OC(C)=O)C(C)(C)C4CCC3(C)C1(C)CC2 (stereo unspecified) | -10.6% [at 25.3 µM]
23 | C=C1C(=O)O[C@H](CCC)[C@H]1C(=O)O | 0.0516%
24 | CCOc1cc(CC(=O)NC(CC(C)C)c2ccccc2N2CCCCC2)ccc1C(=O)O (stereo unspecified) | 13.7%
25 | COC1=CC(=O)CC(C)C12Oc1cc(OC)cc(O)c1C2=O (stereo unspecified) | 1.02%
26 | CCc1ccc(Cc2ccc3c(c2)[C@]2(OC3)O[C@H](CO)[C@@H](O)[C@H](O)[C@H]2O)cc1 | 33.4%
